Measured values reported in PubChem BioAssay (NCI).
This is part of a sample that, as a whole, favours compounds with a hit. Of some 83,000 tested, about 20% had one in any assay.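 Note: values are percent growth. 100 is the growth of untreated cells, values between 100 and 0 indicate rising inhibition; between -100 and 0 indicates cell death.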 Calls of active or inactive are those of the source. Rule for the calls: active = growth percent below 10; inactive = the rest.

Experiments:
Assay in all cases: NCI-60 one-dose screen, 48 h (100 = growth as untreated, 0 = no growth, -100 = all killed)
Conditions in all cases: 10 µM unless noted
[1] = tested on: DU-145 prostate
[2] = tested on: K-562 leukemia
[3] = tested on: MALME-3M melanoma
[4] = tested on: MDA-MB-231 breast
[5] = tested on: RXF 393 renal
[6] = tested on: SF-268 CNS
[7] = tested on: SF-295 CNS
[8] = tested on: SF-539 CNS
[9] = tested on: UACC-257 melanoma
[10] = tested on: M14 melanoma
[11] = tested on: HCT-15 colon
[12] = tested on: HT29 colon
[13] = tested on: SNB-75 CNS
[14] = tested on: SNB-19 CNS
[15] = tested on: U251 CNS
[16] = tested on: PC-3 prostate
[17] = tested on: SK-MEL-5 melanoma
[18] = tested on: UACC-62 melanoma
[19] = tested on: LOX IMVI melanoma
[20] = tested on: SK-MEL-28 melanoma

Measured: growth

Cc1oc2c(c1C(=O)N1CC[C@@H](N)C1)C(=O)c1c(c(O)c3ccccc3c1O)C2=O
inactive: [1] 24% | [3] 53.2% | [4] 35.2% | [5] 48.9% | [6] 16% | [7] 29.9% | [8] 46.9% | [9] 74.8% | [10] 38.8% | [11] 20.7% | [12] 11.3% | [13] 31.8% | [14] 40% | [15] 23.8% | [16] 10.9% | [17] 42.7% | [18] 55.2% | [19] 24.9% | [20] 62.9%
active: [2] 3.82%

COc1ccc(-c2nc3sccn3c2/C=C/C(=O)c2cc(OC)c(OC)c(OC)c2)cc1OC
active: [1] 6.29% | [5] -1.12% | [7] 5.22% | [10] 7.09% | [12] 4.2% | [13] -8.25% | [17] 5.76% | [19] 9.65%
inactive: [2] 13.9% | [3] 37.7% | [4] 31.7% | [6] 28.2% | [8] 24.6% | [9] 24.5% | [11] 22% | [14] 28.5% | [15] 10% | [16] 22.6% | [18] 15.3% | [20] 53.2%

Fc1c[c-]c(-c2ccccn2)c(F)c1.Fc1c[c-]c(-c2ccccn2)c(F)c1.[Cl][Pt+].[Cl][Pt+].c1ccc([PH+](C[PH+](c2ccccc2)c2ccccc2)c2ccccc2)cc1
active: [3] -41.2% | [4] -15.4% | [9] -0.265% | [12] 7.78% | [17] -70.8% | [18] 3.59%
inactive: [1] 22.8% | [2] 10.2% | [5] 34% | [6] 21.9% | [7] 17.3% | [8] 29.5% | [10] 22.7% | [11] 90.8% | [13] 20.1% | [14] 17.8% | [15] 15% | [16] 14.9% | [19] 20.5% | [20] 16.1%

Cc1nn(CC(=O)O)c2c1C(=O)CC(C)(C)C2
inactive: [1] 118% | [2] 123% | [3] 118% | [4] 114% | [5] 117% | [6] 103% | [7] 102% | [8] 102% | [9] 96.9% | [10] 93.2% | [11] 102% | [12] 108% | [13] 86.8% | [14] 103% | [15] 119% | [16] 102% | [17] 115% | [18] 91% | [19] 107% | [20] 105%

CCN1C(=O)C2(Nc3ccccc3S2)c2cc(C)ccc21 (stereo not given)
inactive: [1] 101% | [2] 108% | [3] 84.1% | [4] 105% | [5] 93.7% | [6] 98.2% | [7] 101% | [8] 94.4% | [9] 101% | [10] 92.6% | [11] 101% | [12] 107% | [13] 76.2% | [14] 107% | [15] 97.5% | [16] 89% | [17] 95.1% | [18] 102% | [19] 103% | [20] 105%

Cc1cccc2c(=O)c3c(sc12)c(NCCCN)nc1ccccc13
inactive: [3] 13.9% | [5] 31.5% | [6] 46.2% | [7] 68% | [8] 38.4% | [9] 81.9% | [13] 19.7% | [14] 51.3% | [16] 34.8% | [17] 47.3% | [18] 14.2%
active: [1] -19.8% | [2] -34.6% | [4] -32.4% | [10] -19.7% | [11] -69.2% | [12] -52.8% | [15] 1.33% | [19] -93.7% | [20] 8.94%

COC(=O)c1c2c(c(C)[n+]([O-])c1C)C(=O)C=C(NCc1cccc(OC)c1)C2=O
active: [1] -99.1% | [2] -23.6% | [3] -98.9% | [4] -17.4% | [5] -46.7% | [6] -16.1% | [7] -97.5% | [8] -92.3% | [9] -87.1% | [10] -83.4% | [11] -74.8% | [12] 2.57% | [13] -97.7% | [14] -88.4% | [15] -39.3% | [16] -2.04% | [17] -97.2% | [18] -68.1% | [19] -79.7% | [20] -22.3%

O=C1CC(c2ccsc2)c2snc(-c3ccc(Cl)cc3)c2N1 (stereo not given)
inactive: [1] 19.4% | [2] 16.4% | [3] 37.7% | [4] 90% | [5] 25.4% | [6] 56.1% | [7] 17.1% | [8] 32.4% | [9] 50% | [10] 13.9% | [11] 21.9% | [14] 64.4% | [15] 27.7% | [16] 24% | [17] 18.1% | [18] 30.8% | [19] 51.8% | [20] 45.4%
active: [12] 3.6% | [13] -6.98%

Cc1c(C(=O)Nc2nc(-c3ccccc3)cs2)nnn1-c1cccc2ccccc12
active: [17] -2.94% [50 µM]
inactive: [1] 64.7% [50 µM] | [2] 30.5% [50 µM] | [3] 55.4% [50 µM] | [4] 68.7% [50 µM] | [5] 89.1% [50 µM] | [6] 72.5% [50 µM] | [7] 37.2% [50 µM] | [8] 69.2% [50 µM] | [9] 44.9% [50 µM] | [10] 64.7% [50 µM] | [11] 57.9% [50 µM] | [12] 64.3% [50 µM] | [13] 80.6% [50 µM] | [14] 72.3% [50 µM] | [15] 72.7% [50 µM] | [16] 53.8% [50 µM] | [18] 49.2% [50 µM] | [19] 43.4% [50 µM] | [20] 69.9% [50 µM]

COc1cc(C(=O)/C=C/c2c(-c3cccs3)nc3sccn23)cc(OC)c1OC
active: [1] 3.28% | [4] 7.07% | [5] -20.7% | [7] -35.8% | [8] -27.6% | [9] 5.19% | [10] 7.73% | [11] -36.7% | [12] -13.8% | [13] -27.7% | [15] 0.929% | [16] 7.06% | [17] -37.9% | [18] -56.4% | [19] -68.5%
inactive: [2] 15.4% | [3] 34.8% | [6] 17.7% | [14] 14.4% | [20] 16.5%

COC(=O)c1c2c(c(C)[n+]([O-])c1C)C(=O)C=C(NCc1ccc(Cl)cc1)C2=O
inactive: [20] 10.6%
active: [1] -83.7% | [2] 1.55% | [3] -95% | [4] -20.7% | [5] -31.7% | [6] 0.305% | [7] -59.7% | [8] -89.8% | [9] -84.7% | [10] -85.5% | [11] -54.8% | [12] 2.63% | [13] -94.8% | [14] -23.5% | [15] -7.46% | [16] 1.07% | [17] -98.8% | [18] -65.5% | [19] -23.2%

c1ccc(-c2n(Cc3ccc4ccccc4c3)c3ccccc3[n+]2Cc2ccc3ccccc3c2)cc1
active: [1] 4.24% | [2] -35.8% | [3] -57.5% | [4] -49.4% | [5] -39.4% | [6] -61.9% | [7] -47.1% | [8] -16.2% | [9] -21.4% | [10] -75.8% | [11] -31.9% | [12] -68.1% | [13] -43.9% | [14] -16.4% | [15] -73.3% | [16] -30.5% | [17] -98.1% | [18] -82.9% | [19] -97.3% | [20] -43.7%

O=C1N/C(=C\c2ccccc2)c2ncccc21
inactive: [1] 106% | [2] 90.7% | [3] 95.2% | [4] 94.3% | [5] 127% | [6] 98.6% | [7] 107% | [8] 101% | [9] 100% | [10] 98.5% | [11] 101% | [12] 113% | [13] 91.8% | [14] 104% | [15] 104% | [16] 102% | [17] 105% | [18] 102% | [19] 99.2% | [20] 119%

c1ccc2cc(-c3n(Cc4ccc5ccccc5n4)c4ccccc4[n+]3Cc3ccc4ccccc4n3)ccc2c1
active: [2] -6.05% | [3] -32.9% | [4] -21% | [5] -18.8% | [6] -3.09% | [7] -13.7% | [8] 0.28% | [9] -14.2% | [10] -8.82% | [12] -31.7% | [13] -32.8% | [14] 6.22% | [15] -7.46% | [16] 0.461% | [17] -96% | [18] -60.6% | [19] -85.8% | [20] -24.2%
inactive: [1] 13.3% | [11] 18.8%

O=C1/C(=C/c2ccc(Cl)cc2)N=C(c2ccccc2)N1CCc1cccs1
inactive: [1] 48.4% | [2] 62.3% | [3] 65% | [4] 64.8% | [5] 69.9% | [6] 74.7% | [7] 51.5% | [8] 40.3% | [9] 56.3% | [10] 42.2% | [11] 10.2% | [13] 31.1% | [14] 64.5% | [15] 44.5% | [16] 59% | [17] 84.7% | [18] 55.7% | [19] 30.1% | [20] 77.4%
active: [12] 0.797%
